Laboratory results published in PubChem BioAssay (NCATS).
Inconclusive results are not listed. Calls of active or inactive are those of the source. Calls come from the whole dose curve; as a rule, active = well fitted curve in the direction sought with a large enough effect; inconclusive = small, poorly fitted or top-dose-only effect, or another doubt; inactive = no such curve, though single readings can be large; an effect the other way counts as inactive or inconclusive.

Key:
[1] = test system: Zika virus NS2B-NS3 protease (linked construct); test: Primary screen NINDS Rhodamine qHTS for Zika virus inhibitors (AID 1347160); note: % is set by controls: 0 for no effect and ±100 for the full control effect; nearly all actives have a fitted effect of over 55% in size
Summary of the method: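 In 10 mM Tris-HCl pH 8.0 containing 0.01% Tween 20, linked NS2B-NS3 protease (25 nM final) is exposed to test compounds for 15 min. Cleavage of 1.5 microM Rhodamine110 substrate is tracked by fluorescence over 15 min.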

[2] = biological target: Calcium and integrin-binding protein 1 (Homo sapiens) (UniProt Q99828); test: Primary qHTS for Identification of Calcium Integrin Binding Protein 1 (CIB1) Competitor (AID 1508620);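 note: GST tagged CIB1 binding a fluorescein labelled alphaIIb integrin peptide tracer; top concentration of the series differs between compounds; % is set by controls: 0 for no effect and ±100 for the full control effect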
Summary of the method: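 CIB1-GST (1 uM final) and compound incubated 15 min at room temperature before adding FITC-alphaIIb peptide tracer (100 nM final). Competition for binding read by fluorescence polarization (ex 480, em 540) after another 15 min at room temperature.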

[3] = biological target: Glutathione peroxidase 1 (Homo sapiens) (UniProt P07203); test: Primary qHTS Assay for Inhibitors of Recombinant Selenoprotein Glutathione Peroxidase 1 (GPX1) (AID 1845191); note: nearly all actives have a fitted effect of over 65% in size
Summary of the method: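 10 nM GPX1 + cpd, 30 min RT; start w/ 1 mM GSH, 0.5 mM cumene hydroperoxide, 0.5 mM NADPH, 100 nM GR, 0.01% BSA; buffer 50 mM Tris-HCl pH 7.5, 2 mM EDTA, 150 mM NaCl; Fl 340/450, 0 & 15 min.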

[4] = biological target: Phospholipid hydroperoxide glutathione peroxidase GPX4 (Homo sapiens) (UniProt P36969); test: Primary qHTS Assay for Inhibitors of Recombinant Selenoprotein Glutathione Peroxidase 4 (GPX4) (AID 1845192); note: nearly all actives have a fitted effect of over 65% in size
Summary of the method: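 NADPH consumption, followed by fluorescence at 340/450 nm between 0 and 15 min, reports GPX4 activity via coupled glutathione reductase (100 nM). Enzyme 200 nM was pre-exposed to compound 30 min; 0.5 mM cumene hydroperoxide and 1 mM GSH served as substrates.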

[5] = biological target: Luciferin 4-monooxygenase (Photinus pyralis) (UniProt P08659); test: Primary firefly luciferase (FLuc) qHTS assay for identification of artifact compounds. (AID 1845220); conditions: outcome: dose series up to 54.1 µM unless noted; note: nearly all actives have a fitted effect of over 60% in size
Summary of the method: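 Cell-free, 1536-well qHTS. Buffer pH 7.6 with 0.01% Tween-20 and 0.05% BSA; 10 uM D-luciferin, 10 uM ATP; 10 nM P. pyralis luciferase; luminescence after 5 min.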

[6] = Primary fluorescence-based thiol-reactive (MSTI) qHTS assay for identification of artifact compounds. (AID 1845221);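 note: thiol-reactive compounds lower the probe fluorescence signal; nearly all actives have a fitted effect of over 65% in size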
Summary of the method: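 Thiol-reactive compounds detected by quenching of 4 uM MSTI fluorescence (525/598 nm) after 1 h room-temperature dark incubation in PBS pH 7.4, 2% DMSO. qHTS titration; percent inhibition Hill-fitted against Acetyl-MSTI/MSTI controls.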

[7] = test system: Nanoluciferase (engineered Oplophorus gracilirostris luciferase); test: Primary Nanoluciferase (NLuc) qHTS assay for identification of artifact compounds. (AID 1845222);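 note: 0% = DMSO and -100% = no enzyme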
Summary of the method: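 Compounds are pinned into diluted (1:55) conditioned medium of NLuc-expressing S16 cells and held 15 min at room temperature protected from light. Nano-Glo substrate follows, and luminescence is read 5 min later.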

[8] = Primary redox qHTS assay for identification of artifact compounds. (AID 1845223);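 note: 0% = DMSO and 100% = reference compound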
Summary of the method: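 Amplex Red (25 uM) and HRP (250 mU/mL) in HBSS, with compounds for 15 min, then 250 uM DTT for 30 min, room temperature, dark. Fluorescence 525/598 nm read; normalized to DMSO and 10 uM DA3003; Hill fit.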

[9] = test system: HaCat; test: Cytotoxic Profiling of Annotated Libraries Using Quantitative High-Throughput Screening (AID 1296008); conditions: Five cell lines viability, CellTiter-Glo ATP luminescence, 48-72 h; max response: active compounds read low; note: nearly all actives have a fitted effect of over 60% in size; note: potency is the fitted concentration of half-maximal effect; for max response: % is set by controls: 0 for no effect and ±100 for the full control effect
Summary of the method: (§1)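 Cytotoxicity was measured as CellTiter-Glo ATP luminescence, read after 10 min at room temperature. Compound treatment of the cells lasted 48 or 72 hr at 37 degrees Celsius in a qHTS format.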

[10] = test system: C33A; test: Primary qHTS to identify gynecologic anti-cancer compounds using libraries of approved drugs and bioactive compounds (AID 1345084); conditions: Gynecologic cancer cell panel viability, ATPlite luminescence, 48 h; series mostly up to 57.5 µM; note: nearly all actives have a fitted effect of over 55% in size; note: potency is the fitted concentration of half-maximal effect
Summary of the method: (§2)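 Five-point cytotoxicity, 48 h drug exposure at 37 C, 5% CO2, on cells seeded 16 h beforehand. ATP content read by ATPlite luminescence.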

[11] = test system: CAOV3; test: as above; conditions: Gynecologic cancer cell panel viability, ATPlite luminescence, 48 h; series mostly up to 57.5 µM
Summary of the method: as §2

[12] = test system: CASKI; test: as above; conditions: Gynecologic cancer cell panel viability, ATPlite luminescence, 48 h; series mostly up to 57.5 µM
Summary of the method: as §2

[13] = test system: Es-2; test: as above; conditions: Gynecologic cancer cell panel viability, ATPlite luminescence, 48 h; series mostly up to 57.5 µM
Summary of the method: as §2

[14] = test system: Hek293T; test: as above; conditions: Gynecologic cancer cell panel viability, ATPlite luminescence, 48 h, control line for the selectivity index; series mostly up to 57.5 µM
Summary of the method: as §2

[15] = test system: JEG-3; test: as above; conditions: Gynecologic cancer cell panel viability, ATPlite luminescence, 48 h; series mostly up to 57.5 µM
Summary of the method: as §2

[16] = test system: OV90; test: as above; conditions: Gynecologic cancer cell panel viability, ATPlite luminescence, 48 h; series mostly up to 57.5 µM
Summary of the method: as §2

[17] = test system: PA-1; test: as above; conditions: Gynecologic cancer cell panel viability, ATPlite luminescence, 48 h; series mostly up to 57.5 µM
Summary of the method: as §2

[18] = test system: Tov-21-G; test: as above; conditions: Gynecologic cancer cell panel viability, ATPlite luminescence, 48 h; series mostly up to 57.5 µM
Summary of the method: as §2

[19] = test system: Tov112D; test: as above; conditions: Gynecologic cancer cell panel viability, ATPlite luminescence, 48 h; series mostly up to 57.5 µM
Summary of the method: as §2

[20] = test system: NIH3T3; test: Cytotoxic Profiling of Annotated Libraries Using Quantitative High-Throughput Screening (AID 1296008); conditions: Five cell lines viability, CellTiter-Glo ATP luminescence, 48-72 h; max response: active compounds read low; note: nearly all actives have a fitted effect of over 60% in size; note: potency is the fitted concentration of half-maximal effect; for max response: % is set by controls: 0 for no effect and ±100 for the full control effect
Summary of the method: as §1

Chain of Calcium and integrin-binding protein 1 (Homo sapiens) (Q99828 whole entry, looked up): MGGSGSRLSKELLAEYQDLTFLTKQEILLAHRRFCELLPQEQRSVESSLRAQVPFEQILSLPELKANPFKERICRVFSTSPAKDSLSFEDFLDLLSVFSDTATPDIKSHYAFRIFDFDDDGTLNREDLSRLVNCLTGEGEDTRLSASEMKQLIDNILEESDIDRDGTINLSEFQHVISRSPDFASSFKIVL
Chain of Glutathione peroxidase 1 (Homo sapiens) (P07203 whole entry, looked up): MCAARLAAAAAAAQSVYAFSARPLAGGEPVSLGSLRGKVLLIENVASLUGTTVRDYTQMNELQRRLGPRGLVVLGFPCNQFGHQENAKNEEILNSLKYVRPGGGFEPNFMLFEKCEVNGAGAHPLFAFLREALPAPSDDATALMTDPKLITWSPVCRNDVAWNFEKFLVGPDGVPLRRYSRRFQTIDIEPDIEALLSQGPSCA
Chain of Phospholipid hydroperoxide glutathione peroxidase GPX4 (Homo sapiens) (P36969 whole entry, looked up): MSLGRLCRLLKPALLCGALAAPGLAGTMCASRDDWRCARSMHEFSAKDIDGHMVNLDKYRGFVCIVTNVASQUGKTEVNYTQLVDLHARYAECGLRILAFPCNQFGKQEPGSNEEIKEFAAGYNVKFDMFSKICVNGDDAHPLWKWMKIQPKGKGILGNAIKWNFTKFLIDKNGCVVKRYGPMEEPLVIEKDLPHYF

C[C@]12CC[C@@H](O)C[C@@H]1CC[C@@H]1[C@@H]2CC[C@]2(C)C(=O)[C@@H](Br)C[C@@H]12
inactive: Potency [1] | Potency [2] | Potency [3] | Potency [4] | outcome [5] | Potency [6] | Potency [7] | Potency [8] | outcome [9] | Potency [10] | Potency [11] | Potency [12] | Potency [13] | Potency [14] | Potency [15] | Potency [16] | Potency [17] | Potency [18] | Potency [19]

CCC(C)C1NC(=O)C(C(C)=O)=C1O (stereo not drawn)
inactive: Potency [2] | Potency [3] | Potency [4] | outcome [5] | Potency [6] | Potency [7] | Potency [8] | outcome [9] | Potency [10] | Potency [11] | Potency [12] | Potency [13] | Potency [14] | Potency [15] | Potency [16] | Potency [17] | Potency [18] | Potency [19]

CN1C(=O)[C@]23CC4C(C)(C)[C@@]5(C[C@@]41CN2CC[C@@]3(C)O)C(=O)Nc1c5ccc2c1OC=CC(C)(C)O2 (stereo partly drawn)
inactive: Potency [2] | Potency [3] | Potency [4] | outcome [5] | Potency [7] | Potency [8] | max response [9] -7.56% | max response [20] -0.852% | Potency [10] | Potency [11] | Potency [12] | Potency [13] | Potency [14] | Potency [15] | Potency [16] | Potency [17] | Potency [18] | Potency [19]

CO[C@H]1C[C@H](O[C@H]2CC[C@]3(C=O)[C@H]4CC[C@]5(C)[C@@H](C6=CC(=O)OC6)CC[C@]5(O)[C@@H]4CC[C@]3(O)C2)O[C@H](C)[C@H]1O
active: Potency [9] 356 nM | Potency [10] 100 nM | Potency [11] 199 nM | Potency [13] 141 nM | Potency [14] 224 nM | Potency [16] 891 nM | Potency [17] 141 nM | Potency [18] 141 nM | Potency [19] 89.1 nM
inactive: Potency [1] | Potency [2] | Potency [3] | Potency [4] | outcome [5] inactive [at 25.7 µM] | Potency [6] | Potency [7] | Potency [8] | outcome [20]

C#CC1(O)CCC2C3CCC4=CC(=O)CCC4=C3C=CC21C (stereo not drawn)
inactive: Potency [1] | Potency [2] | Potency [3] | outcome [5] | Potency [6] | Potency [7] | Potency [8] | outcome [9] | Potency [10] | Potency [11] | Potency [12] | Potency [13] | Potency [14] | Potency [15] | Potency [16] | Potency [18] | Potency [19]
active: Potency [17] 11200 nM

NCCCCCNC1(c2ccccc2)CCCCC1
inactive: Potency [2] | Potency [3] | Potency [4] | Potency [6] | Potency [7] | Potency [8] | outcome [9] | max response [20] -1.15% | Potency [10] | Potency [11] | Potency [12] | Potency [13] | Potency [14] | Potency [15] | Potency [16] | Potency [17] | Potency [18] | Potency [19]

COc1ccc2c(c1)c(CCN(C)C)cn2S(=O)(=O)c1ccccc1
inactive: Potency [3] | outcome [5] | Potency [6] | Potency [7] | Potency [8] | outcome [9] | outcome [20] | Potency [10] | Potency [11] | Potency [12] | Potency [13] | Potency [14] | Potency [15] | Potency [16] | Potency [17] | Potency [18] | Potency [19]

C/C=C1/CN2CC[C@]34C(=Nc5ccccc53)[C@@H]2C[C@@H]1[C@H]4C(=O)OC
inactive: Potency [1] | Potency [3] | Potency [4] | outcome [5] | Potency [7] | Potency [8] | max response [9] -0.364% | max response [20] -14.3% | Potency [10] | Potency [11] | Potency [12] | Potency [13] | Potency [14] | Potency [15] | Potency [16] | Potency [17] | Potency [18] | Potency [19]

CCC1CN2CCc3cc(OC)c(OC)cc3C2CC1CC1=NCCc2cc(O)c(OC)cc21 (stereo not drawn)
inactive: Potency [1] | Potency [2] | Potency [3] | Potency [4] | outcome [5] | Potency [7] | outcome [9] | Potency [10] | Potency [11] | Potency [12] | Potency [13] | Potency [14] | Potency [15] | Potency [16] | Potency [17] | Potency [18] | Potency [19]

CN1C(=O)C(Cc2ccc3ccccc3c2)N=C(c2ccc(O)cc2)c2cc(Cl)ccc21 (stereo not drawn)
inactive: Potency [3] | outcome [5] | Potency [6] | Potency [7] | Potency [8] | outcome [9] | max response [20] -0.878% | Potency [10] | Potency [11] | Potency [12] | Potency [13] | Potency [14] | Potency [15] | Potency [16] | Potency [17] | Potency [18] | Potency [19]
